Hit rate of the full screen: of about 420,000 compounds, about 64,000 (15%) were called active. Another 27% or so got no clear call; they are omitted. The list is a sample of the results. Unmarked numbers belong to inactive results. Calls follow the shape of the dose curve; as a rule, active = well fitted inhibition curve with a large enough effect; inconclusive = small, poorly fitted or top-dose-only effect; inactive = flat fitted curve, though single readings scatter.
assay: qHTS for Inhibitors of human tyrosyl-DNA phosphodiesterase 1 (TDP1): qHTS in cells in absence of CPT; settings: DT40 Tdp1-/- hTDP1 cells, no CPT, ATP luminescence, 48 h; activity change, negative = growth inhibition: at 46.2 µM (top of the series); also: nearly all actives have a fitted effect of over 55% in size
How it was run: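 Cells were dispensed at 400 per well, compounds added by pin tool, plates incubated ≥48 hr at 37 °C, then CellTiter-Glo added for 30 min at room temperature before luminescence reading. Line: DT40 Tdp1-/- complemented with hTDP1; camptothecin omitted.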
% is scaled to controls: 0 for no effect and ±100 for the full control effect; potency is read from the fitted curve at half-maximal effect.

SMILES | activity change, negative = growth inhibition | Potency
CC(C)CN1C(=O)CN(S(C)(=O)=O)CC1(C)C(=O)NCc1ccccc1 (centres undefined) | 8.49% | 
CCOCCn1c(C(C)C)nc2ccccc21 | -25.3% | 
Cn1nnnc1SCc1cc(=O)[nH]c2ccccc12 | -28.9% | 
C=CCn1c(COc2ccccc2C)nnc1SCC(=O)O | 2.03% | 
O=C1CC(c2ccc(F)cc2F)c2cc3c(cc2N1)OCO3 (centres undefined) | -22.4% | 
CC(OC(=O)c1cccnc1Cl)C(=O)NC1CCCCC1 (centres undefined) | 0.257% | 
CCC(=O)Nc1cccc(NC(=O)CSc2nnnn2C2CCCC2)c1 | -14.2% | 
Cc1ccc(S(=O)(=O)Cc2cc(-c3ccc(Cl)cc3)no2)cc1 | -6.77% | 
Nc1nc(N)c(N=O)c(N)n1 | -4.48% | 
O=C(O)c1ccc(N/N=C/c2ccc3ncccc3c2)cc1 | -3.17% | 
O=C(CS(=O)(=O)c1ccc(C(F)(F)F)cn1)NNC(=O)c1ccccc1 | -7.84% | 
CN(C)C(=O)c1cccn(Cc2cccc(C(F)(F)F)c2)c1=O | 2.44% | 
CCOC(=O)COc1ccc(Cl)cc1C1NC(=O)NC(C)=C1C(C)=O (centres undefined) | 3.59% | 
CC1CCCCC12NC(=O)N(CC(=O)N1CCN(c3ccccc3)CC1)C2=O (centres undefined) | -0.12% | 
N#C/C(=C1\CCCN1)c1nc(-c2ccccc2)cs1 | -23.2% | 
O=C(CCN1CCCCC1)Nc1ccc(F)c(F)c1 | -19.5% | 
C#CCOCCOCCOCCNc1nc(N2CCN(C(=O)[C@H](CCC(=O)O)n3cc(CN)nn3)CC2)nc(N2CCN(C(=O)[C@H](CCC(=O)O)n3cc(CN)nn3)CC2)n1 | -1.32% | 
CC1C=CCC2C(=O)N(c3cccc(C(=O)N4CCCCCC4)c3)C(=O)C12 (centres undefined) | -13% | 
O=C(NNc1ncnc2c1cnn2-c1ccccc1)c1ccco1 | 3% | 
Cc1cc(O)ccc1NC1=CC(=O)CC(C)(C)C1 | -10.4% | 
CCOC(=O)[C@H]1[C@H]2COc3ccc(Br)cc3[C@@H]2N2C(=O)CN(C)C(=O)[C@@]12C | -2.51% | 
CSc1ccc(S(=O)(=O)N2CCC(C(=O)NCc3ccncc3)CC2)cc1 | -13.1% | 
CCC(C)NCCOCCOc1ccc(Br)cc1C (centres undefined) |  | 20.6 µM (active)
COCCN(C(=O)CSCc1ccc(C)cc1)c1c(N)n(CC(C)C)c(=O)[nH]c1=O | 20.3% | 
COc1cc(C(=O)Nc2ccc(OCc3cc(=O)n4ccc(C)cc4n3)cc2)cc(OC)c1OC | -9.6% | 
CC(=O)N1CCN(C(=O)C2(NC(=O)Nc3ccc(C)cc3)CCCCC2)CC1 | 26.9% | 

SMILES | activity change, negative = growth inhibition | Potency
Cc1cccc(-c2noc(CCC(=O)NC3CCCC3)n2)c1 | -23.5% | 
COC(=O)c1ccc2c(c1)S(=O)(=O)NC2C (centres undefined) | 4.44% | 
CCCCN(C(=O)c1nn(C)c(=O)c2ccccc12)c1c(N)n(CCC)c(=O)[nH]c1=O | 13.9% | 
O=C(CSCc1c(Cl)cccc1Cl)NN1C(=O)c2ccccc2C1=O | -2.81% | 
CCN(CC)S(=O)(=O)c1ccc(N(C)CCc2ccc(OC)c(OC)c2)nc1 |  | 20.6 µM (active)
CC(C)(C)NC(=O)NC(=O)COC(=O)C1(C)CC1(Cl)Cl (centres undefined) | -5.85% | 
CNS(=O)(=O)c1cnccc1N1CCN(c2cccc(C)c2)CC1 | 8.13% | 
CC(C)(C)S(=O)(=O)c1ccccc1-c1noc(-c2ccccc2)c1C(N)=O | 4.59% | 
CC(C)Cn1c(=O)c2ccccc2n2c(-c3cccc(Cl)c3)nnc12 |  | 25.9 µM (active)
COc1ccc(NC(=O)Cn2c(-c3ccc(OC)cc3)cn(-c3ccc(C)cc3)c2=O)cc1 | -22.8% | 
O=C(/C=C/Sc1ncn[nH]1)c1ccc(Cl)cc1 |  | 2.59 µM (active)
CCC1C(C#N)=C(SC)NC2=C1C(=O)CC(C)(C)C2 (centres undefined) | -24.4% | 
O=C1/C(=C/c2ccc3c(c2)OCO3)Oc2cc(OCC(=O)N3CC(O)C[C@H]3C(=O)O)ccc21 (some centres undefined) | -0.893% | 
Cc1ccc(S(=O)(=O)N(C)CC(=O)NC2CCCC2)cc1 | -2.7% | 
O=C(OCc1cn([C@H]2C[C@H](c3ccccc3)N(C(=O)c3cccs3)C[C@@H]2O)nn1)c1ccccc1 |  | 18.4 µM (active)
CCOC(=O)c1c(NC(=O)CNC2CCCc3ccccc32)sc(C(N)=O)c1C (centres undefined) |  | 16.4 µM (active)
C/C(=C\c1ccco1)CN1CCC(N2CCC(C(=O)N3CCOCC3)CC2)CC1 | -28.9% | 
O=C1/C(=C\Nc2ccccc2)CCN1c1ncccn1 | -14% | 
COC(=O)c1ccccc1NC(=O)Cn1c(=O)n(-c2cccc(C(F)(F)F)c2)c(=O)c2c(C)c(C)sc21 | -15.7% | 
O=C(NC(Cc1ccccc1)C(=O)O)/C(=C\c1ccccc1)NC(=O)c1ccco1 (centres undefined) | 2.76% | 
CCCCNC(=O)OC1CC2CC1[C@H]1CCCCN1C2=O (some centres undefined) | -20.1% | 
CC(=O)C[C@@H]1OC[C@H](CO)N1S(=O)(=O)c1ccc(C)cc1 | 11% | 
O=C(Nc1ccc(Cl)cc1)c1cnn2c1NC(=C1CC1)C=C2C(F)F | 0.994% | 
COc1ccc(C2(CNC(=O)Cc3ccc(OC)c(OC)c3)CCCC2)cc1 |  | 20.6 µM (active)
CCOc1ccc(OCC)c(-c2c(=O)n(OCc3ccc(Cl)cc3)c3ccccc3[n+]2[O-])c1 |  | 8.2 µM (active)
CCN(c1ccccc1)S(=O)(=O)c1cccc(C(=O)O)c1 | 11.1% | 

SMILES | activity change, negative = growth inhibition | Potency
COc1ccc(CCNS(=O)(=O)c2cccc3cccnc23)cc1OC | 5.97% | 
CC1CCCN(C(C(=O)Nc2ccc(C(C)C)cc2)c2ccc3c(c2)OCO3)C1 (centres undefined) |  | 18.4 µM (active)
CC(OC(=O)CNC(=O)c1cccc(F)c1)C(=O)NC1CCCCC1C (centres undefined) | 3.97% | 
COc1ccc(NC(=O)C2CCC(CNC(=O)[C@@H]3Cc4ccccc4CN3)CC2)cc1 (some centres undefined) | -1.14% | 
COc1ccc(CNS(=O)(=O)c2ccc(NC(=O)N3CCCCC3)cc2)cc1 |  | 20.6 µM (active)
CC[C@@H]1CC2=C(C(=O)OC(C)(C)O2)[C@@H](CC)O1 | -9.09% | 
CCOC(=O)c1cccc(NC(=O)C(Cc2ccccc2)NS(=O)(=O)c2cccc3nsnc23)c1 (centres undefined) |  | 23.1 µM (active)
CCO/N=C(/C)c1c(O)cc(-c2ccccc2)n(-c2ccccc2)c1=O | -24.7% | 
O=C(Cn1[nH]c(=O)c2ccccc2c1=O)Nc1cccc(-c2nnc3n2CCCCC3)c1 | -11.3% | 
COc1ccc(OC)c(NC(=O)Cn2c(=O)n(Cc3ccccc3)c(=O)c3ccccc32)c1 | -29.5% | 
CCn1c2c(c(=O)n3ncc(C(=O)N4CCN(c5ccccc5)CC4)c13)CN(Cc1ccc(OC)cc1)CC2 |  | 16.4 µM (active)
COc1ccc(CCNC(=O)C2CCCN2C(=O)Nc2ccccc2)cc1OC (centres undefined) | 5.92% | 
Cc1cc(C(=O)NCCc2ccc(Cl)cc2)c(C)o1 |  | inactive
O=C1[C@H]2[C@@H](c3ccc(C(F)(F)F)cc3)N[C@]3(CCCN(Cc4ccc(Br)cc4)C3=O)[C@H]2C(=O)N1Cc1ccccc1 |  | 23.1 µM (active)
CCN(C(=O)CSc1nnnn1-c1ccc(OC)cc1)C1CCS(=O)(=O)C1 (centres undefined) | 7.66% | 
CC(C)Oc1ccc(C(=O)NC(C)(C)CO)cc1 | -14.9% | 
COc1ccc(-c2nnc(NC(=O)CS(=O)(=O)c3ccc(Cl)cc3)o2)c(OC)c1 | -0.822% | 
Cc1ccccc1S(=O)(=O)Cc1ccc(C(=O)NCCN2CCCCC2C)o1 (centres undefined) | -13.1% | 
COc1ccc(C)cc1N1C(=O)[C@@H]2C[C@H]1CN2Cc1cccc(OC)c1O | -29.5% | 
Cc1ccc(CCNC(=O)c2ccc3c(c2)N(Cc2cc(C)ccc2C)C(=O)c2ccccc2S3=O)cc1 (centres undefined) |  | 11.6 µM (active)
COc1ccc(C2C(C#N)=C(/N=C/N3CCOCC3)OC3=C2C(=O)CC(C)(C)C3)cc1OC (centres undefined) | -4.9% | 
C/C(=N\NC(=O)CCn1nc(C)cc1C)C(C)(C)C | -4.5% | 
COc1cc(OC)c(C(=O)NNC(=O)c2ccc(NS(=O)(=O)c3cccs3)cc2)cc1OC | 3.62% | 
COC(=O)c1sc(-c2ccc(C(C)(C)C)cc2)cc1NC(=O)/C=C/C(=O)O |  | 4.61 µM (active)
Cc1ccc(OCC(=O)Nc2ccc(N3CCN(C(=O)c4ccco4)CC3)cc2)c(C)c1 |  | 8.2 µM (active)
Cc1ccc(-c2c(C)n([O-])c3c([n+]2=O)CCC3)cc1 | -1.61% | 

SMILES | activity change, negative = growth inhibition | Potency
COc1ccccc1NC(=O)c1sc2nc(C)c(C(=O)Nc3ccc(Cl)cc3)c(-c3ccc(Br)cc3)c2c1N |  | 16.4 µM (active)
CCOc1ccc(C2C(C#N)=C(N)N(N(C)C)C3=C2C(=O)CCC3)cc1 (centres undefined) | 5.03% | 
COc1cccc(C(=O)Nc2cc3c(cc2Br)OCCCO3)c1 | -42% | 
CC1CCCN(S(=O)(=O)c2ccc(C(=O)Nc3nnc(-c4ccncc4)o3)cc2)C1 (centres undefined) |  | 10.3 µM (active)
COC(=O)[C@@H]1C[C@H](NC(=O)c2ccccc2C(F)(F)F)CN1Cc1cccc(O)c1 | -9.99% | 
Cc1ccc(N/C(N)=N/c2nc(C(F)(F)F)cc(C(F)(F)F)n2)cc1 | 6.24% | 
COc1ccc(N2CCN(C(C)=C3C(=O)c4ccccc4C3=O)CC2)cc1 | 1.97% | 
COc1cc(C(=O)N2C(=O)c3cccc(N)c3C2=O)cc(OC)c1OC | 8.82% | 
O=C(Nc1ccc2cn[nH]c2c1)c1ccc(S(=O)(=O)N2CCOCC2)cc1 | -19.1% | 
N#Cc1ccc(OCCN2C(=O)NC3(CCSC3)C2=O)cc1 (centres undefined) | -4.16% | 
O=C(O)C1CCN(C(=O)c2cc(F)cc3c2OCOC3)CC1 | -1.32% | 
O=C(NCCC1CCCCN1S(=O)(=O)c1ccccc1)C(=O)NCC1CCCO1 (centres undefined) | 4.61% | 
Cc1ccc(CNC(=O)C2CC(=O)N(C3CCCCCCC3)C2)cc1 (centres undefined) | -3.8% | 
CN(C(=O)CSc1nnc(N)s1)c1c(N)n(Cc2ccccc2)c(=O)[nH]c1=O | -3.27% | 
O=S1(=O)CCC(NC(=S)SCc2ccccc2Br)C1 (centres undefined) |  | 18.4 µM (active)
CC(C)(C)n1nnnc1C(c1ccc(F)cc1)N1CCN(Cc2ccc3c(c2)OCO3)CC1 (centres undefined) | -20.6% | 
Cc1cc(-c2ccc(C)c(S(=O)(=O)NC(C)Cc3ccco3)c2)on1 (centres undefined) | -4.97% | 
Nc1cc(=O)c2[nH]cnc2[nH]1 | 3.63% | 
COc1cc(OC)cc(C(=O)OCC(=O)Nc2ccc(F)cc2F)c1 | 1.65% | 
CNC[C@H]1Oc2c(NC(=O)C3CCCCC3)cccc2C(=O)N([C@H](C)CO)C[C@@H]1C | 1.63% | 
Cc1ccc(/C=C/C(=O)OCC(=O)NCc2ccc(Cl)cc2)o1 | 8.3% | 
Nc1ccc2c(c1)C(O)c1ccc(Cl)cc1-2 (centres undefined) | -1.47% | 
CCCCCCCCC(=O)NCCOc1ccccc1 | 2.92% | 
CCc1ccc(NC(=O)Cn2c(=O)n(CCC(=O)NCc3ccc4c(c3)OCO4)c(=O)c3ccccc32)cc1 |  | 9.2 µM (active)
COc1ccccc1OC(C)C(=O)Nc1ccc(S(=O)(=O)Nc2nccs2)cc1 (centres undefined) | 3.49% | 
COc1ccc(C(=O)NCc2ccccc2C)cc1S(=O)(=O)NC1CCCC1 | -4.01% | 

Source: PubChem BioAssay AID686978 (National Center for Advancing Translational Sciences (NCATS), 2013)
